From ChEMBL document CHEMBL3433997, “St. Jude Leishmania screening dataset” (2016) come the findings set out here.

What all share (type): functional
In assay [1] the target is Solute carrier family 2, facilitated glucose transporter member 1 (Homo sapiens) (UniProt P11166). In words: ST_JUDE_LEISH: Cytotoxicity at 2uM final concentration against transgenic Leishmania Mexicana promastigotes LmGLUT1 that are glucose transport deficient and complemented with the human glucose transporter GLUT1. Activity is measured by DNA content using SYBR green in vitro.

Assay [2] has as its target Hexose transporter 1 (Plasmodium falciparum) (UniProt O97467). In words: ST_JUDE_LEISH: Cytotoxicity at 2uM final concentration against transgenic Leishmania Mexicana promastigotes LmPfHT that are glucose transport deficient and complemented with the Plasmodium falciparum hexose transporter. Activity is measured by DNA content using SYBR green in vitro.
Assay [3] concerns the target Glucose transporter (Leishmania mexicana) (UniProt O61059). In words: ST_JUDE_LEISH: Cytotoxicity at 2uM final concentration against transgenic Leishmania Mexicana promastigotes LmGT2 that are glucose transport deficient and complemented with the L. Mexicana glucose transporter 2. Activity is measured by DNA content using SYBR green in vitro.

Structures are written as SMILES.

Solute carrier family 2, facilitated glucose transporter member 1 (Homo sapiens), sequence (P11166 whole entry): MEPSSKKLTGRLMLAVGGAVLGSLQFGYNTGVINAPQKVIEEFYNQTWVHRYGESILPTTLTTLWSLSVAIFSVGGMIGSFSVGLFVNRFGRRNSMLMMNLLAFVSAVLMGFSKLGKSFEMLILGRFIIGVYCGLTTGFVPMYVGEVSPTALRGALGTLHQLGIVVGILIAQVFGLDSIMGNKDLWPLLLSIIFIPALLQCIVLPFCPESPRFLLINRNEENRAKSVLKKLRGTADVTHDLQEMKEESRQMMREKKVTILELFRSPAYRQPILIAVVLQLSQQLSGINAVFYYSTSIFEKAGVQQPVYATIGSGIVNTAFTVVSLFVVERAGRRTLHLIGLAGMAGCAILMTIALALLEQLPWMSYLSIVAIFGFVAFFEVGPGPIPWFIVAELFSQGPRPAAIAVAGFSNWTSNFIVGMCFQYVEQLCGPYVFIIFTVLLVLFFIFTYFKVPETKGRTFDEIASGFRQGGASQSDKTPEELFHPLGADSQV

Regarding `O=[N+]([O-])c1ccc(Nc2nc(N/N=C/c3ccc(-c4ccc([N+](=O)[O-])cc4)o3)nc(Nc3ccccc3)n2)cc1`, the figures for the inhibition in assay [1], in assay [2] and in assay [3] were 0.17%, -3.33% and -5.8%, respectively.
As to `CCCCN1CCN(CC(O)CNC(=O)Nc2ccc(Cl)cc2)CC1` (stereo unspecified), the values for the inhibition in assay [1], in assay [2] and in assay [3] were 2.88%, 3.59% and 1.81%, respectively.
Consider `COc1cc(NC(=O)CCCN2CCN(c3cccc(Cl)c3Cl)CC2)ccc1N1CCN(C(C)C)CC1`, for which the inhibition is -2.72% in assay [1], 0.8% in assay [2] and -0.51% in assay [3].
In the case of `O=C(Nc1ccccc1Br)c1cn(-c2ccccc2)nc1-c1cccc([N+](=O)[O-])c1`, the inhibition in assay [1] stood at 10.6%; in assay [2] it was 10.4%; in assay [3] it was 8.93%.
Turning to `Cc1cccc2nc(-c3cccc(-c4cccc(NC(=O)C5CC(=O)Nc6ccccc65)c4)c3)[nH]c12` (stereo unspecified), the figures for the inhibition in assay [1], in assay [2] and in assay [3] were 4.88%, -1.8% and 5.82%, respectively.
As for `FC(F)(F)c1cccc(CNCCCCCNCc2ccc(Cl)cc2)c1`, the inhibition in assay [1] was 2.96%; in assay [2] it was 1.16%; in assay [3] it was -0.19%.
`Nc1nc(N)c2c(ccc3c2ccn3C2C=CCCC2)n1` (stereo unspecified): the inhibition in assay [1] was 56.1%; in assay [2], 71.8%; in assay [3], 34.4%.
In the same order, the values of `FC(F)(F)c1ccc2[nH]c(-c3ccc(-c4cccc(CNCCN5CCNCC5)c4)cc3)nc2c1` are 0.53%, -0.94% and -1.87%.
Turning to `COc1ccc(Cl)cc1N1CCN(CCCNC(=O)c2ccc(-c3nc4cc5ccccc5cc4[nH]3)c(F)c2)CC1`, the inhibition came out at 1.51% in assay [1], 3.41% in assay [2] and 1.26% in assay [3].
Consider `COc1cc(Cc2cnc(N)nc2N)cc(OCCCC(=O)O)c1OC`, for which the inhibition stood at 2.98% in assay [1], 1.62% in assay [2] and 1.78% in assay [3].
`CN1CCCC1CCNCc1cccc(-c2cnc(N(C)C3CCCCC3)nc2)c1` (stereo unspecified): the inhibition in assay [1] was found to be 102%; in assay [2], 102%; in assay [3], 101%.
On to `O=C(Nc1cccc(C(F)(F)F)c1)NC1CCN(c2ccnc3cc(Cl)ccc23)CC1`, for which the values for the inhibition in assay [1], in assay [2] and in assay [3] were 1.6%, 1.64% and -1.47%, respectively.
On to `CC(C)(C)OC(=O)c1c(NC(=O)/C=C/c2ccc(O)c(O)c2)sc2c1CCCC2`, for which the inhibition is -1.88% in assay [1], -1.04% in assay [2] and -0.95% in assay [3].
In the same order, the values of `O=[N+]([O-])c1ccccc1/C=N/Nc1ccnc2ccc(C(F)(F)F)cc12` are -0.59%, 2.42% and 0.08%.
For the compound `CC(C)[C@H](NC(=O)c1ccc(O)c(-c2ccc(Cl)c(Cl)c2)c1)C(=O)NCCN(C)C`, the inhibition in assay [1] amounted to 0.25%; in assay [2], 0.6%; in assay [3], 1.16%.
In the same order, the values of `COc1ccc(-c2ccc(NC(=O)c3ccccc3)cc2)cc1CN1CCCN(C)CC1` are 1.09%, -0.14% and -1.41%.
Take `CC(C)CC(=O)N(Cc1ccc(-c2ccc(CNC3Cc4ccccc4C3)cc2)cc1)C1CCNCC1`: the results for the inhibition in assay [1], in assay [2] and in assay [3] were 8.37%, 5.79% and 10.6%, respectively.
Turning to `CO/C(=C\C=C\c1cc2cc(Cl)c(Cl)cc2[nH]1)C(=O)NC1CC2CCCC(C1)N2C` (stereo unspecified), the inhibition in assay [1] was 1.7%; in assay [2], 0.66%; in assay [3] it was 5.12%.
In the case of `Cc1cc(C)n2nc(C(=O)Nc3cc(C(F)(F)F)ccc3N3CCOCC3)nc2n1`, the figures for the inhibition in assay [1], in assay [2] and in assay [3] were 3%, 2.82% and 3.81%, respectively.
As for `O=C(Nc1cccc(-c2ccc(-c3nc4cc(C(F)(F)F)ccc4[nH]3)s2)c1)c1ccncc1`, the inhibition in assay [1] was determined as 8.37%; in assay [2], 8.56%; in assay [3] it was 7.24%.
In the same order, the values of `Cc1cc(Nc2ccccc2)nc(Nc2ccccc2)n1` are 9.14%, 8.33% and 1.86%.
Consider `CCCCN(Cc1cnccc1-c1ccc(Br)cc1)c1ccc(C(O)(C(F)(F)F)C(F)(F)F)cc1`, for which the figures for the inhibition in assay [1], in assay [2] and in assay [3] were 3.94%, 3.75% and 0%, respectively.
Regarding `O=C(NCC1CCN(CCN2CCC(c3cn(CCO)c4ccccc34)CC2)CC1)c1ccc(-c2ccc(C(F)(F)F)cc2)cc1`, the inhibition in assay [1] worked out at 4.27%; in assay [2], 5.41%; in assay [3] it was 3.71%.
For `Nc1nc(N)c2c(ccc3ccccc32)n1`, the results for the inhibition in assay [1], in assay [2] and in assay [3] were 14.7%, 28.9% and 19%, respectively.
With `CN(c1ccc(NC(=O)Nc2cc(C(F)(F)F)ccc2F)cc1)c1ccnc(NCCN2CCCC2)n1`, the inhibition in assay [1] turned out to be 5.11%; in assay [2], 4.8%; in assay [3] it was 4.41%.
Turning to `COc1ccc2c(=O)c(-c3ccc(OC(F)(F)F)cc3)c(C)[nH]c2c1`, the values for the inhibition in assay [1], in assay [2] and in assay [3] were -0.72%, 1.76% and 1.81%, respectively.
Take `NC(=O)C1CCN(Cc2ccc(-c3ccc(-c4nc5cc(C(F)(F)F)ccc5[nH]4)cc3)cc2)CC1`: the values for the inhibition in assay [1], in assay [2] and in assay [3] were 4.65%, 2.32% and 3.93%, respectively.
In the same order, the values of `O=C(CC1CCCCC1)NCC(NCCCNc1cc(=O)c2ccccc2[nH]1)c1cc(Br)cc(Br)c1` (stereo unspecified) are 3.89%, -1.16% and 2.63%.
For the compound `O=C(/C=C/c1ccc(Cl)c(Cl)c1)NCCCCN1CCCN(C(=O)Nc2ccc(Cl)c(Cl)c2)CC1`, the inhibition was -2.19% in assay [1], 0.32% in assay [2] and -1.91% in assay [3].
For the compound `O=C(Nc1nc(-c2cc(F)ccc2F)cs1)c1cncc(Br)c1`, the inhibition amounted to 4.6% in assay [1], 1.79% in assay [2] and 1.42% in assay [3].
On to `NCc1ccc(-c2cccc(CNC3CCN(Cc4ccccc4)CC3)c2)cc1`, for which the inhibition in assay [1] was 5.2%; in assay [2] it was 5.95%; in assay [3] it was 3.72%.
In the same order, the values of `O=C(/C=C/c1ccc(Cl)c(Cl)c1)NCCCCCN1CCN(C(=O)Nc2ccc(Cl)c(C(F)(F)F)c2)CC1` are 2.17%, 0.61% and -1.28%.
In the same order, the values of `O=C(NC1CCCCC1)N(Cc1ccc(-c2cccc(CNC3CCCC3)c2)cc1)C1CCN(Cc2ccccc2)CC1` are 6.18%, 7.64% and 5.72%.
Regarding `CCCCCCCC(=O)N[C@@H](Cc1ccccc1)C(=O)N[C@H](C(=O)O)C(C)C`, the inhibition in assay [1] is 2.54%; in assay [2], 1.23%; in assay [3] it was 2.59%.
For `COc1ccc(Nc2nc(NN=Cc3cc(Br)c(O)cc3O)nc(Nc3ccc([N+](=O)[O-])cc3)n2)cc1`, the inhibition was 0.58% in assay [1], 0.96% in assay [2] and 1.09% in assay [3].
For `C=CCOc1ccc(CNC2CCN(Cc3ccccc3)CC2)cc1Br`, the figures for the inhibition in assay [1], in assay [2] and in assay [3] were 2.99%, 4.16% and 0.3%, respectively.
Turning to `O=C(/C=C/c1ccc(Br)cc1)NCCCCCN1CCC(c2c[nH]c3ccccc23)CC1`, the inhibition is 25.2% in assay [1], 17.3% in assay [2] and 12.7% in assay [3].
Regarding `O=C(Nc1cccc(-c2nn3ncccc3c2-c2ccnc(Nc3ccccc3)n2)c1)c1c(F)cccc1F`, the inhibition stood at 3.26% in assay [1], 11% in assay [2] and 2.04% in assay [3].
For the compound `Cc1ccc(Nc2nc(-c3ccccn3)cs2)nc1`, the inhibition in assay [1] amounted to 75.7%; in assay [2] it was 65.5%; in assay [3], 69.3%.
Take `N#Cc1nc2ccc(OCCN(Cc3ccccc3C(F)(F)F)c3ccc(C#N)c(C(F)(F)F)c3)cc2s1`: the inhibition was found to be 9.32% in assay [1], 6.39% in assay [2] and 8.4% in assay [3].
Take `CN(CC1CCC(NC(=O)/C=C/c2ccc(Cl)c(Cl)c2)CC1)C1CCC(c2c[nH]c3ccccc23)CC1` (stereo unspecified): the inhibition in assay [1] was -0.25%; in assay [2], 0.8%; in assay [3], 2.15%.
Regarding `CS(=O)(=O)c1ccc(CCNCc2ccc(-c3ccc(CN(C(=O)C4CC(=O)c5ccccc54)C4Cc5ccccc5C4)cc3)nc2)cc1` (stereo unspecified), the inhibition in assay [1] was 1.52%; in assay [2], -0.58%; in assay [3] it was -0.89%.
With `O=[N+]([O-])c1cccc(CNCC2CCN(Cc3ccc(O)cc3)CC2)c1`, the results for the inhibition in assay [1], in assay [2] and in assay [3] were 21.4%, 5.62% and 2.59%, respectively.
With `COc1ccccc1N1CCN(Cc2cc(C(C)C)c(C)cc2O)CC1`, the inhibition was found to be 3.59% in assay [1], 6.3% in assay [2] and 0.93% in assay [3].
The matching figures for `Cc1c(S(=O)(=O)Nc2ccc3ccn(CCN(C)C)c3c2)sc2ccc(Cl)cc12`: -0.44%, -0.46% and 1.18%.
For the compound `COc1ccc2cc(C=NNc3nc4ccccc4[nH]3)c(Cl)nc2c1`, the inhibition was -0.3% in assay [1], 0.04% in assay [2] and 1.79% in assay [3].
In the same order, the values of `O=C(/C=C/c1ccc(Cl)c(Cl)c1)NCCCCN1CCC(c2c[nH]c3ccccc23)CC1` are -2.39%, 0.39% and -0.01%.

As a reminder, the inhibition is the change of the read-out against control, counted positive when it falls.
